# Data: PubChem BioAssay (EPA / NIEHS)
# Inconclusive results are not listed. Activity calls are given as the source filed them. How the source made its calls: active means hit-call score of the fitted dose curve at least 0.9, where 1 is the maximum; inconclusive means response in the unintended direction; inactive means score below 0.9.
# Target: human Retinoid X Receptor beta (RXRb), RXRB (gene 6257) (UniProt P28702)
# Assay: ATG_RXRb_TRANS: Attagene TRANS-FACTORIAL HepG2 Assay for human Retinoid X Receptor beta (RXRb) (AID 2283013)
# Outline: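 HepG2 cells transiently transfected with multiplexed reporter units driven by GAL4-UAS and exogenous chimeric NR-Gal4 proteins; treated 24 h. Reporter mRNA measured by RT-PCR, 6-FAM labelling and capillary electrophoresis; gain-of-signal fitted versus DMSO baseline.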
# Chain of human Retinoid X Receptor beta (RXRb), RXRB (gene 6257) (P28702 whole entry, looked up): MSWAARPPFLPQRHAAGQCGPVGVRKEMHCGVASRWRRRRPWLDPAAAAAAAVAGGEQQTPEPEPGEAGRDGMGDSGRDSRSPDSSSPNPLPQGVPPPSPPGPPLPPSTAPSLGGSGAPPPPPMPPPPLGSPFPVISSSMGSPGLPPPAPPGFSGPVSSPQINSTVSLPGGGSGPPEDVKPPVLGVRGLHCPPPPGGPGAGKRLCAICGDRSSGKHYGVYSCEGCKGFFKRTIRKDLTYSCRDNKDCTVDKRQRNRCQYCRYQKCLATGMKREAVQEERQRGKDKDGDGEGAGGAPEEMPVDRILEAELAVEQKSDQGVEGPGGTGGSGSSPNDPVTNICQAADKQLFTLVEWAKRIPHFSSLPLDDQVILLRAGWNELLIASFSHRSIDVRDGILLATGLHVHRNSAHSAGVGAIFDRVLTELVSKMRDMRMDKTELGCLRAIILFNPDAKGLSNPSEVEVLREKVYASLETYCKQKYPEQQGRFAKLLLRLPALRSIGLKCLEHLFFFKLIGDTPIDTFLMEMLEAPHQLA
SMILES,AC50,outcome
CC(C)CCOC(=O)CC(C)C,100 µM (active),–
CCCCCCCCCCCCN1CCOCC1,42.8 µM (active),–
Cc1ccccc1S,–,inactive
COC(=O)c1cccc(C(=O)OC)c1,–,inactive
CCCCC(CC)COCCO (configuration not stated),100 µM (active),–
c1ccc2scnc2c1,–,inactive
CC1=CCC(=C(C)C)CC1,–,inactive
O=C(O)c1cc2ccccc2cc1O,–,inactive
CCC=C(C)C=O,26.6 µM (active),–
N#CCCNCCC#N,–,inactive
O=C(O)c1ccco1,–,inactive
CCCC[N+](C)(CCCC)CCCC,–,inactive
C=CC(C)(CCC=C(C)C)OC(=O)CC (configuration not stated),–,inactive
CCCCCCC(O)CCOC(C)=O (configuration not stated),–,inactive
CC(C)N(c1ccccc1)C(C)C,–,inactive
C=COCC1CCC(COC=C)CC1 (configuration not stated),–,inactive
CCC(CC)CO,–,inactive
CCC(C)COC(=O)CC(C)C (configuration not stated),–,inactive
CC1=CCC(C(C)C)=CC1,–,inactive
CC(=O)CCC(=O)O,–,inactive

# Target: human Thyroid Receptor alpha (THRa1), THRA (gene 7067) (UniProt P10827)
# Sequence (P10827 whole entry, looked up): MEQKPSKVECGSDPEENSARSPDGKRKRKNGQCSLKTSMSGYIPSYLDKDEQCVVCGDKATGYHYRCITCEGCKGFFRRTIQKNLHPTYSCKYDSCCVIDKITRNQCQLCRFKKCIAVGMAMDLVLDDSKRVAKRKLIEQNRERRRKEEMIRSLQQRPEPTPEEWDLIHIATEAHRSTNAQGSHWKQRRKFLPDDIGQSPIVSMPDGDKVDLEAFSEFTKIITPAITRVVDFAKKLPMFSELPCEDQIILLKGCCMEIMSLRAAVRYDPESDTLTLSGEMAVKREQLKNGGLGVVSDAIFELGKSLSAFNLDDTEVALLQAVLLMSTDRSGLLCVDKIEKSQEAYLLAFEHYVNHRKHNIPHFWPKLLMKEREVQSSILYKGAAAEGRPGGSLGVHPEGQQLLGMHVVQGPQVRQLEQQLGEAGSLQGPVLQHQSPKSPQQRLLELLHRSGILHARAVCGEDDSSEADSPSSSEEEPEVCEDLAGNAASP
# Assay: ATG_THRa1_TRANS: Attagene TRANS-FACTORIAL HepG2 Assay for human Thyroid Receptor alpha (THRa1) (AID 2283014)
# Outline: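 Measured here is mRNA from a GAL4-UAS reporter in transfected HepG2 cells carrying a Gal4-fused receptor, 24 h post-dose. DMSO served as negative control and baseline.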
row,SMILES,outcome
1,CC(C)CCOC(=O)CC(C)C,inactive
2,CCCCCCCCCCCCN1CCOCC1,inactive
3,Cc1ccccc1S,inactive
4,CC(C)OB(OC(C)C)OC(C)C,inactive
5,CCCCC(CC)COCCO (configuration not stated),inactive
6,c1ccc2scnc2c1,inactive
7,Nc1ccn([C@H]2CC[C@@H](CO)O2)c(=O)n1,inactive
8,O=C(O)c1cc2ccccc2cc1O,inactive
9,CCCCN(CCCC)CCCCCCN(CCCC)CCCC,inactive
10,CCOC(=O)CC1(C)OCC(C)O1 (configuration not stated),inactive
11,CC1=CCC(C(C)(C)O)CC1 (configuration not stated),inactive
12,CC(C)N(c1ccccc1)C(C)C,inactive
13,C=COCC1CCC(COC=C)CC1 (configuration not stated),inactive
14,Cc1ccncc1,inactive
15,CCC(CC)CO,inactive
16,CCC(C)COC(=O)CC(C)C (configuration not stated),inactive
17,CC(=O)CCC(=O)O,inactive
